Data on 6 compounds can be found in PubChem BioAssay (NCI).

Common to all, as to test: NCI-60 one-dose screen, 48 h (100 = growth as untreated, 0 = no growth, -100 = all killed)
Experiment [1] relates to NCI-H460 lung. The note with it: 10 µM unless noted.
The subject of experiment [2] is HOP-92 NSCLC. To be noted: 10 µM unless noted.
Experiment [3] concerns MALME-3M melanoma. To be noted: 10 µM unless noted.
Experiment [4] concerns MDA-MB-231 breast. The note with it: 10 µM unless noted.
Experiment [5] has as its system RXF 393 renal. The note with it: 10 µM unless noted.
Experiment [6] concerns UACC-257 melanoma. The note with it: 10 µM unless noted.
In experiment [7] the test system is HT29 colon. The note with it: 10 µM unless noted.
Experiment [8] concerns PC-3 prostate. To be noted: 10 µM unless noted.
Experiment [9] deals with SK-MEL-5 melanoma. The note with it: 10 µM unless noted.
The test system of experiment [10] is SK-MEL-28 melanoma. To be noted: 10 µM unless noted.
Experiment [11] concerns UO-31 renal. The note with it: 10 µM unless noted.
Experiment [12] relates to CCRF-CEM leukemia. The note with it: 10 µM unless noted.
The test system of experiment [13] is SR leukemia. The note with it: 10 µM.
The subject of experiment [14] is OVCAR-4 ovarian. To be noted: 10 µM unless noted.
Experiment [15] relates to IGROV1 ovarian. To be noted: 10 µM.
Experiment [16] deals with HS 578T breast. The note with it: 10 µM unless noted.
Experiment [17] deals with BT-549 breast. The note with it: 10 µM.
Experiment [18] deals with SW-620 colon. To be noted: 10 µM unless noted.
For experiment [19], the system named is HCC-2998 colon. To be noted: 10 µM unless noted.
Experiment [20] concerns KM12 colon. The note with it: 10 µM unless noted.

About 83,000 compounds went through this panel and 20% of them were active in at least one assay; those are over-represented in the sample as a whole.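 Step 1: grow cells in 96-well plates. Step 2: add test compound at a single concentration. Step 3: incubate 48 h. Step 4: record percent growth.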 Values without a mark were called inactive. Active and inactive are the calls of the source. How the source made its calls: active means growth percent below 10; inactive means the rest.

For `NC(=O)OCC(CO)(c1ccccc1)c1ccccc1`, the growth in experiment [1] was 107%; in [2], 92.9%; in experiment [3] it was 84.6%; in [4], 114%; in experiment [5] it was 99.6%; in [6], 105%. In addition, the growth in experiment [7] is 97.9%; in experiment [8] it was 93.2%; in experiment [9], 96.4%; in experiment [10], 112%; in [11], 80.1%; in experiment [12], 94.4%. Moreover, the growth in experiment [13] was 96.5%; in experiment [14], 99.7%; in [15], 103%; in experiment [16] it was 110%; in [17] it was 107%; in [18] it was 107%. Also, the growth in [19] is 107%; in [20] it was 96.6%.

`C/C(=N/OC(=O)N(C)C)c1ccc(Cl)cc1Cl`: the growth is 104% in experiment [1]; 108% in experiment [2]; 97.6% in experiment [3]; 116% in [4]; 112% in [5]; 101% in experiment [6]. The growth is 105% in experiment [7]; 118% in experiment [8]; 103% in experiment [9]; 110% in [10]; 80.8% in [11]; 94.1% in experiment [12]. Besides, the growth in experiment [13] is 87.2%; in experiment [14], 113%; in experiment [15], 104%; in [16], 107%; in experiment [17] it was 97%; in experiment [18] it was 106%. For the same compound, the growth was 102% in experiment [19] and 108% in experiment [20].

With `CCOC(=O)C1(c2ccccc2)CCN(CC(=O)c2ccc(NC(C)=O)cc2)CC1`, the growth in experiment [1] was 112%; in experiment [2], 66.5%; in experiment [4], 102%; in experiment [5], 124%; in experiment [6] it was 104%; in [7] it was 103%. Also, the growth was 86.8% in [8]; 103% in experiment [9]; 124% in experiment [10]; 99.3% in experiment [12]; 122% in experiment [14]; 113% in experiment [16]. Besides, the growth in [17] was 97%; in experiment [18] it was 104%; in [20], 112%.

On to `CC(=O)OC1CCC2(C)C(=CCC3C4CC(CN5CC5)C(=O)C4(C)CCC32)C1` (stereo not given), for which the growth in experiment [1] is 88.2%; in experiment [2], 92.1%; in experiment [3], 103%; in [4], 99.6%; in experiment [5] it was 93.6%; in experiment [6], 93.3%. The growth in [7] was 85.2%; in [8] it was 88.3%; in experiment [9] it was 99.1%; in [10], 97.9%; in experiment [11], 34.1%; in experiment [12] it was 18.3%. The growth in experiment [13] is 22.9%; in experiment [14] it was 83.1%; in experiment [15], 89.2%; in experiment [16], 87.5%; in experiment [17], 96.9%; in experiment [18], 65.3%. Besides, the results for the growth in experiment [19] and in experiment [20] were 112% and -3.45% (active), respectively.

In the case of `CCOP(=O)(OCC)Oc1ccc(Sc2ccc(OP(=O)(OCC)OCC)cc2)cc1`, the growth in experiment [1] is 113%; in experiment [2] it was 79.7%; in experiment [3] it was 93.5%; in [4], 119%; in [5] it was 106%; in [6], 93.1%. For the same compound, the growth is 108% in experiment [7]; 90.9% in [8]; 100% in experiment [9]; 111% in [10]; 75% in [11]; 86.3% in experiment [12]. In addition, the growth in experiment [13] is 94.2%; in [14] it was 116%; in experiment [15], 98%; in [16] it was 109%; in experiment [17] it was 96%; in experiment [18], 113%. For the same compound, the growth in [19] is 102%; in experiment [20] it was 99.9%.

On to `CNC(=O)O/N=C(/C)c1ccc(Cl)cc1`, for which the growth in experiment [1] is 113%; in experiment [2], 86.4%; in experiment [3], 101%; in [4], 120%; in experiment [5] it was 110%; in [6] it was 104%. The growth in experiment [7] is 99.1%; in [8], 91.8%; in experiment [9], 101%; in experiment [10], 105%; in experiment [11] it was 83.8%; in [12], 96.3%. Besides, the growth was 90% in [13]; 97.3% in [14]; 101% in experiment [15]; 137% in [16]; 91.1% in experiment [17]; 117% in experiment [18]. Moreover, the growth in experiment [19] was 105%; in [20], 114%.
